# Reference: PMC4336329 (PLoS ONE, 2015)
# Among all 310,000 compounds or so, about 2,200 (0.71%) showed an effect of 50% or more. Effects have a minus sign here. The sample holds strong results, similar compounds and a random draw of the others, so the mix is not that of the screen.
# Target: human ether-à-go-go-related gene (hERG) potassium channel (human, UniProt Q12809)
# Assay: primary screen, population patch clamp on CHO cells stably expressing hERG; higher = less effect of the substance
# Description: Briefly, Chinese hamster ovary (CHO) cells stably expressing the hERG channel were dislodged from tissue culture flasks and dispensed into PPC plates. […] During the recording, background leak currents were estimated by a 100 ms step to -80 mV from an initial holding potential of -70 mV and subtracted from the subsequent current measurement. The campaign was conducted in two phases using slight differences in recording protocol. In the first phase, the initial voltage pulse used a 100 ms step to -30 mV from a holding potential of -70 mV, a 2 s conditioning step to +25 mV, and a 2 s test step to -30 mV. During the second phase of the screen, the potential during the conditioning step was raised to +45 mV. In both phases of the campaign, a secondary voltage pulse was applied using the same parameters as the second phase initial pulse. The initial and secondary pulses were applied in the absence of compound, and upon application of 1 μM and 10 μM test concentrations. Small molecule effects on hERG current density were quantified by […].
# Chain of human ether-à-go-go-related gene (hERG) potassium channel (Q12809 whole entry, looked up): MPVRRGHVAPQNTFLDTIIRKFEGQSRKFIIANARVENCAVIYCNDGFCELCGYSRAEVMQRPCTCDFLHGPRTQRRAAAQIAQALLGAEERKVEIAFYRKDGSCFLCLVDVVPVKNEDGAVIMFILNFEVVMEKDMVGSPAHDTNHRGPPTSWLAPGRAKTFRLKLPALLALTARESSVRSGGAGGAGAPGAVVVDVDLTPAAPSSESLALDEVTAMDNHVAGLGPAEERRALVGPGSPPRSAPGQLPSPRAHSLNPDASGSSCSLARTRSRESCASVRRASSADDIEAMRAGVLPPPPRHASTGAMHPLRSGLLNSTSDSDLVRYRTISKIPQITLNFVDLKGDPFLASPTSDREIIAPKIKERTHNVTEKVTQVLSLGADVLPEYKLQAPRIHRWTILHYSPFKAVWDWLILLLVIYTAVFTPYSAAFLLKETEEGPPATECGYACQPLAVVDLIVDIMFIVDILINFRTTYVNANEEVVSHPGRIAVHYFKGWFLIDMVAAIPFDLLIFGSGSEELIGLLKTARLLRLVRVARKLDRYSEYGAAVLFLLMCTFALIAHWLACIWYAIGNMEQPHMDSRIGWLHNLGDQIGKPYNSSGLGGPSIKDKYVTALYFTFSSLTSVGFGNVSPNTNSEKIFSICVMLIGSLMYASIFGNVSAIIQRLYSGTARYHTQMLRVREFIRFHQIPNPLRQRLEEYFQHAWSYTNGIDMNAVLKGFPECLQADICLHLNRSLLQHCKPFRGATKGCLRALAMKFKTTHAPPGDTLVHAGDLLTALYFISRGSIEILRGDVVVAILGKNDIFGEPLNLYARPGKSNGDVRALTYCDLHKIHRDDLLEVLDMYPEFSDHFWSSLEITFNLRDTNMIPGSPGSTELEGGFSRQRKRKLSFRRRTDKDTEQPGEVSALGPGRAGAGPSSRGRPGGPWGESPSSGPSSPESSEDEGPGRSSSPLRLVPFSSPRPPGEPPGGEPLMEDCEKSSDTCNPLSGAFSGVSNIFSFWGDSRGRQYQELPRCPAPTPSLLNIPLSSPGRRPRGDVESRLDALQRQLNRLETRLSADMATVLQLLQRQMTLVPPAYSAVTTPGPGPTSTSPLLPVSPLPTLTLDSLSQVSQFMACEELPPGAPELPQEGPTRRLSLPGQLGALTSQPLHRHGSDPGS
row,Structure (SMILES),"hERG current change (%, negative = inhibition) at 1uM [%]"
1,COc1cc(C(=O)N2CCN(C/C=C/c3ccccc3)CC2)cc(OC)c1OC,-2.2
2,C=CCn1c(SCC(=O)Nc2cccnc2Cl)nnc1-c1ccc(C(C)(C)C)cc1,9.68
3,CCOC(=O)c1ccc(NC(=S)N(CCCN2CCN(CC)CC2)Cc2ccco2)cc1,-45.4
4,c1ccc(CN2CCN(Cc3c[nH]c4ccccc34)CC2)cc1,15.3
5,CCCc1ccc(-c2cc(C(=O)NCCc3ccc(S(N)(=O)=O)cc3)c3ccccc3n2)cc1,16.3
6,CN(C)CCCN(C(=O)c1ccco1)c1nc(-c2ccc(Cl)cc2)cs1.Cl,-70.8
7,Cc1ccc(N(CC(O)CN2CCCC2)S(=O)(=O)c2ccc(C)cc2)cc1.Cl (centres unmarked),-81.7
8,COc1ccc2c(ccc[n+]2CC(=O)c2ccc(C)cc2)c1.[Br-],8.14
9,Cc1ccccc1OCC(O)CN1CCN(CCN2C(=O)c3cccc4cccc(c34)C2=O)CC1 (centres unmarked),-17.3
10,CCCCCn1c(=O)[nH]c2cc(C(=O)NCCN3CCOCC3)ccc2c1=O,6.68
11,CC(C)C(C)NC(=O)CSc1nnc(-c2c[nH]c3ccccc23)o1 (centres unmarked),4.32
12,CC(C)CC(=O)Nc1nc2ccc(S(C)(=O)=O)cc2s1,4.38
13,CCCCN(CCCC)CCNC(=O)CN1C(=O)CSc2ccc(S(=O)(=O)N3CCCCC3)cc21,-51.7
14,O=c1cc(-c2ccccc2)oc2ccc(O)cc12,4.17
15,COc1ccc(C(=O)C2CCN(C(=O)c3ccc(F)cc3)CC2)cc1,2.02
16,Cc1cccc(NS(=O)(=O)c2cccs2)n1,17.6
17,CCN1CCCC1Cn1cnc2c([nH]c3ccc(OC)cc32)c1=O (centres unmarked),-58.5
18,O=[N+]([O-])c1ccc(C2=CSC3=NCCN23)cc1,-0.955
19,CCC(NS(=O)(=O)c1ccc(C)cc1)C(=O)Nc1ccc(NC(C)=O)cc1 (centres unmarked),-1.54
20,Cc1c(Cl)cccc1Nc1nc(N)nc(CSC(=S)N2CCOCC2)n1,8.31
21,CCOC(=O)C1(Cc2cccc(OC)c2)CCN(Cc2ccc(C)s2)CC1,-53.1
22,CCC(=O)Nc1ccc(N2CCN(C(=O)c3cccs3)CC2)cc1,3.02
23,CN1C2CCC1CC(N(CCc1ccccc1)C(=O)c1ccc(Cl)cc1)C2.Cl (centres unmarked),-78.8

row,Structure (SMILES),"hERG current change (%, negative = inhibition) at 1uM [%]"
1,CCOC(=O)C1(C)NC(c2ccccc2F)C2C(=O)N(c3cccc(C(C)=O)c3)C(=O)C21 (centres unmarked),15.4
2,Cc1cccc(N2C(=O)NC(=O)/C(=C\c3cnn(-c4ccccc4)c3)C2=O)c1,12.6
3,COc1ccc(/C=C(\NC(=O)c2ccc([N+](=O)[O-])cc2)C(=O)NCCCN2CCOCC2)cc1,-41
4,O=C1CC2(CCN(C(=O)COc3ccccc3)CC2)Oc2ccccc21,-21.4
5,O=C(Cn1nc(C(=O)O)c2ccccc2c1=O)Nc1ccc2c(c1)C(=O)c1ccccc1C2=O,6.96
6,CCCN1CCC(=O)N([C@H](CSc2ccc(Br)cc2)c2ccccc2)CC1,-17.5
7,N#C/C(=C1\CCCN1)c1ccc2ccccc2n1,8.93
8,CCCCn1c(CCNC(=O)CC)nc2ccccc21,0.197
9,Cc1ccn2c(=O)nc(SCC(=O)N3CCCCCC3)nc2c1,19.6
10,Clc1ccc(-c2csc(N3CCN(c4ccccc4)CC3)n2)cc1,6.51
11,CCCn1c(SCC(=O)Nc2cccc(C(=O)OCC)c2)nnc1-c1ccoc1C,5.88
12,COc1ccccc1C(=O)NCC(=O)NC(C)c1ccc(-n2ccnc2)cc1 (centres unmarked),-2.86
13,COC(=O)C1CC(=O)N(c2ccc(C)cc2)C1 (centres unmarked),4.3
14,OCC1(Cc2ccc(F)cc2F)CCCN(CCCc2ccccc2)C1 (centres unmarked),-56.1
15,FC(F)Oc1ccc(-n2cc(-c3ccc(Cl)cc3)[n+]3c2CCCCC3)cc1.[Br-],-45.2
16,CCN(CC1CCCO1)C(=O)c1cc(COc2ccc(OC)cc2Cl)on1 (centres unmarked),5.36
17,COCCNC(=O)NC(=O)COC(=O)C1(c2ccc(Cl)cc2)CC1,6.06
18,CCOC(=O)C1(CCOc2ccccc2)CCN(Cc2cccc(-n3cccn3)c2)CC1,-68.5
19,Cc1occc1-c1nnc(SCC(=O)Nc2ccccc2)n1CCc1ccccc1,-20.1
20,CN(C)C1=NC[C@H](Cc2ccccc2)N1CCCC1CCCCC1,-29.5
21,COc1ccc(C(=O)N2CCC(C(=O)c3ccc(F)cc3)CC2)cc1,-66.1
22,CN(C(=O)c1cccs1)c1ccc(OCC(=O)N2CCC(C(N)=O)CC2)cc1,25.6
23,O=C(c1cnn2c(C(F)(F)F)cc(-c3ccco3)nc12)N1CCCc2ccccc21,-1.81

row,Structure (SMILES),"hERG current change (%, negative = inhibition) at 1uM [%]"
1,O=C(CCn1c(=O)c2ccccc2n(Cc2cccnc2)c1=O)NCc1ccc2c(c1)OCO2,9.51
2,CCOc1ccc2nc(N3CCC(C(=O)N4CCC5(CC4)OCCO5)CC3)sc2c1,6.77
3,Nc1nc(SCC(=O)c2cccs2)n[nH]1,6.15
4,COCCNC(=O)c1cccc(OC2CCN(Cc3ccc(F)cc3OC)CC2)c1,10.6
5,Nc1ccc(O)cc1,10.2
6,COc1ccc(NC(=O)CN2CCCN(S(=O)(=O)c3ccc(F)cc3)CC2)c(OC)c1,-8.18
7,CCOC(=O)C1CCN(Cc2cn[nH]c2-c2ccccc2)CC1.O=C(O)C(=O)O,14.2
8,O=C(CN(Cc1ccccc1)S(=O)(=O)c1ccc(F)cc1)NCc1ccncc1,-9.19
9,OC(COc1ccc(F)cc1)CN1CCN(CC(O)COc2ccc(F)cc2)CC1 (centres unmarked),-51.1
10,O=[N+]([O-])c1ccc(S(=O)(=O)N2CCN(c3ccnc4cc(Cl)ccc34)CC2)cc1,-77.8
11,Cl.Clc1ccc(CN2C3=NCCN3c3ccccc32)cc1Cl,-72.3
12,COCCCN1C(=O)C(=O)/C(=C(/O)c2ccc(S(=O)(=O)N3CCCCC3)cc2)C1c1cccc(OC)c1 (centres unmarked),2.22
13,COc1cccc(-n2c(SCC(=O)Nc3nccs3)nnc2-c2ccoc2C)c1,-84.6
14,CC(C)OC(=O)/C(=C\c1ccccc1)NC(=O)c1ccccc1,9.47
15,CC(=O)NC(=S)NNC(=O)C(c1ccccc1)c1ccccc1,15
16,CCc1ccc(-n2nnnc2SCC(=O)Nc2ccc(NC(C)=O)cc2)cc1,20.4
17,CCc1nc(SCC(=O)NCc2ccc(F)cc2)c2c(=O)n(C)c(=O)n(C)c2n1,11.2
18,COc1ccc(OC)c(S(=O)(=O)N2CCC(C(=O)NCc3ccccc3OC)CC2)c1,3.09
19,CCCn1c(N)c(C(=O)CN(C)CC(=O)Nc2ccc(F)cc2)c(=O)[nH]c1=O,-20
20,COc1ccc(NC(=O)c2cccn(CC=C(C)C)c2=O)cc1,11.5
21,O=C(COc1ccccc1[N+](=O)[O-])NCC1(N2CCCCC2)CCCCC1,-4.91
22,O=C(O)c1ccc(N/N=C/c2ccncc2)cc1,10
23,COc1ccccc1CN1CCC(n2nccc2NC(=O)CCCc2ccccc2)CC1,-42.7

row,Structure (SMILES),"hERG current change (%, negative = inhibition) at 1uM [%]"
1,O=C(c1ccco1)N1C(=O)c2cccc3c(S(=O)(=O)N4CCCC4)ccc1c23,6.3
2,O=C(CCCc1ccccc1)N1CCN(C2CCCCC2)CC1,-23.6
3,CCN1CCC(n2nccc2NC(=O)c2ccccc2Cl)CC1,10.5
4,Cc1nc(C)c(-c2ccccc2)c(=O)[nH]1,12.8
5,COc1ccc(N2C(=O)CC(N3CCN(C4CCc5ccccc5C4)CC3)C2=O)cc1 (centres unmarked),-37.7
6,CCC(C)(C)C1CCc2[nH]nc(C(=O)O)c2C1 (centres unmarked),11.9
7,OC1(Cc2cc(-c3ccccc3)no2)CCN(CCCc2ccccc2)CC1,-55.5
8,O=C(CN1CCOCC1)NCC(=O)Nc1ccc(Br)cc1C(=O)c1ccccc1,-20
9,COCCn1cc(C(=O)NCc2ccco2)c2c3ccccc3n(C)c2c1=O,5.73
10,CCCN1CCN(C(=S)Nc2ccc([N+](=O)[O-])cc2)CC1,-11
11,COc1ccc(F)cc1C(=O)C1CCCN(Cc2c[nH]c3ccccc23)C1 (centres unmarked),-18.6
12,CC1CCN(CCCn2c(SCC(=O)NC3CCCC3)nc3ccccc3c2=O)CC1,-64.8
13,O=c1cc(CN2CCN(S(=O)(=O)/C=C/c3ccccc3)CC2)c2ccc(O)cc2o1,-29.8
14,O=C(NCCCn1ccnc1)/C(=C/c1ccc(F)cc1)NC(=O)c1ccccc1,-72.2
15,Cn1ncc(Br)c1C(=O)Nc1ccc(Br)cn1,16.3
16,Cc1cccc(OCC(=O)Nc2ccc3c(c2)nc(CCN2CCC(C)CC2)n3C)c1,-47.9
17,NS(=O)(=O)c1ccc(CCNC(=O)c2cc([N+](=O)[O-])ccc2N2CCOCC2)cc1,-6.06
18,O=C(NCc1ccccc1)c1cccc(S(=O)(=O)NCc2ccccc2)c1,6.18
19,Cc1ncc(CN2CCCC(C(=O)c3sccc3C)C2)s1 (centres unmarked),12.5
20,O=C(NCCCn1ccnc1)/C(=C/c1ccc(Cl)cc1)NC(=O)c1ccccc1,-82.5
